Compound activity (PubChem)
Hits are enriched below; roughly 3.7% of the tested compounds scored in any of these assays.
ATXN2 expr inh – reduces ATXN2 reporter expression in HEK-293 cells. HEK-293 ATXN2-luciferase reporter, luminescence, 24 h. Potency, µM (titrated, usually from 57 µM), for inactives: at the top dose activity change, negative = inhibition, actives largely listed as inhibitors. actives 0.72% (n = 360,000). AID 1745845; further: on the % scale 0 is the no-effect control and ±100 the full control effect; nearly all actives have a fitted effect of over 55% in size
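ATXN2-luciferase reporter cells (luciferase flanked by upstream and downstream ATXN2 gene portions) were treated 24 h at 37 °C with compounds at up to 57 uM. SteadyGlo luminescence gave expression; GF-AFC fluorescence gave viability.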
HepG2 tox-1 – counter-screen for TGF-b inhibitors: cytotoxicity in HepG2 cells; HepG2 CAGA-GFP viability, ATP luminescence, 18 h; Potency, µM (highest dose often 46.1 µM), for the others: at the highest dose activity change, negative = cytotoxicity, actives largely listed as cytotoxic; actives 0.76% (n = 410,000); AID 588856
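HepG2 CAGA-GFP cells (1000/well, DMEM with 1% FBS) received compound, then TGF-beta at 500 pg/mL final, and were incubated 18 hours at 37 degrees C. Viability was read by CellTiter-Glo luminescence. Media-only wells were set as complete cell-killing and DMSO as no toxicity.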
TGFb inhibitor – blocks TGF-b signaling. AID 588855. Potency, µM (doses to about 46.1 µM), for inactives: at the top dose activity, negative = inhibition, hits mostly inhibitors. HepG2 CAGA-GFP TGF-b/SMAD3 reporter, GFP fluorescence, 18 h; TGF-beta stimulated, 500 pg/mL final. actives 1.2% (n = 410,000); further: on the % scale 0 is the no-effect control and ±100 the full control effect; nearly all actives have a fitted effect of over 65% in size
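HEPG2 CAGA-GFP reporter cells (1000/well, DMEM with 1% FBS) received compounds, then recombinant TGF-beta at 500 pg/mL final for 18 hours at 37 degrees C. Per-cell GFP summed per well was normalised to unstimulated and stimulated DMSO controls before curve fitting.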
GLP1R inv ag – acts as inverse agonist at human GLP-1 receptor; P43220; HEK293 GLP-1R CRE-luciferase, luminescence, 24 h; GLP-1R form is constitutively active; Potency, µM (series often up to 38.3 µM), inactives show at the top dose activity change, negative = inhibition, actives largely listed as inhibitors; actives 1.6% (n = 410,000); further: on the % scale 0 is the no-effect control and ±100 the full control effect; nearly all actives have a fitted effect of over 55% in size
Target sequence (P43220 whole entry, looked up): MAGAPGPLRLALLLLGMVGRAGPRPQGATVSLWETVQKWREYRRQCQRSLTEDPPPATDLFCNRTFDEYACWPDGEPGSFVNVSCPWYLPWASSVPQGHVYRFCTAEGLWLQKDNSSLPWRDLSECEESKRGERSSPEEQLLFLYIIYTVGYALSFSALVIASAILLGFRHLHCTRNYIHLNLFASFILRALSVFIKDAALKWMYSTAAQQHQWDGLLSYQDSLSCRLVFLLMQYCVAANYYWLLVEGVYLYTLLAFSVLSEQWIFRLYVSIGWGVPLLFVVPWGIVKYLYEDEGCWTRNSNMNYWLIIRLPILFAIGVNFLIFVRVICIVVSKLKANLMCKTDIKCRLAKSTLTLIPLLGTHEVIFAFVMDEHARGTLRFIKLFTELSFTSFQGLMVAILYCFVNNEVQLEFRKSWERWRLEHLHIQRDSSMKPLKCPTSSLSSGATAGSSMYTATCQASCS
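Using stably transfected HEK293 (constitutively active GLP-1R, cAMP-luciferase reporter), compounds were incubated 24 hr and luciferase measured by luminescence.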
GLP-1R agonist – activates the human GLP-1 receptor; actives 0.007% (n = 380,000); HEK293 GLP-1R CRE-luciferase, luminescence, 4-6 h; cells express a hypersensitive GLP-1R form; Potency, µM (titrated, usually from 45.6 µM), for inactives: at the top dose activation, actives largely listed as activators; P43220; AID 624172; further: % of control where 0% means no effect
S2 tox – viability counter-screen for ATXN expression inhibitors; S2 cells (HEK-293 line with an ATXN2-luciferase reporter) viability, CellTiter-Fluor protease fluorescence, 24 h; Potency, µM (top dose mostly 56.7 µM), hits mostly cytotoxic; actives 0.49% (n = 400,000); AID 651635; further: nearly all actives have a fitted effect of over 40% in size
TGFb confirm – TGF-b pathway inhibition, cherry-pick retest; shares compounds with TGFb inhibitor; HepG2 CAGA-GFP TGF-b reporter, GFP fluorescence, 18 h; cells stimulated with TGF-beta, 500 pg/mL; actives 63% (n = 1,600); Potency, µM (series often up to 46.1 µM), for inactives: at the top dose activity, negative = inhibition, hits mostly inhibitors; further: on the % scale 0 is the no-effect control and ±100 the full control effect; nearly all actives have a fitted effect of over 65% in size
HepG2 tox-2 – HepG2 cytotoxicity, TGF-b inhibitor counterscreen | shares compounds with TGFb inhibitor | HepG2 CAGA-GFP viability, ATP luminescence, 18 h; cells stimulated with TGF-beta, 500 pg/mL | Potency, µM (doses to about 46.1 µM), for inactives: at the top dose activity, negative = cytotoxicity, actives largely listed as inhibitors | actives 27% (n = 1,600) | AID 720535; further: on the % scale 0 is the no-effect control and ±100 the full control effect; nearly all actives have a fitted effect of over 70% in size
CCL64 TGFb inh – blocks TGF-b signaling in CCL64 reporter cells; CCL64 CAGA-GFP reporter, TGF-b stimulated, GFP fluorescence, 18 h; actives 41% (n = 1,600); Potency, µM (doses to about 46.1 µM), for inactives: top-dose activity, negative = inhibition, most hits filed as inhibitors; shares compounds with TGFb inhibitor; further: nearly all actives have a fitted effect of over 65% in size
TGFb COP inh – validation of TGF-b inhibitors in HepG2 COP promoter reporter. shares compounds with TGFb inhibitor. HepG2 COP-GFP TGF-b reporter, GFP fluorescence, 18 h; cells stimulated by added recombinant TGF-beta. AID 720537. actives 3% (n = 1,600). Potency, µM (top dose mostly 46.1 µM), for the others: at the highest dose activity, negative = inhibition, most hits filed as inhibitors; further: nearly all actives have a fitted effect of over 70% in size
* hit, by the source's call; [ ] = remark or other dose. The call rests on the fitted dose curve; in most records, active means well fitted curve in the direction sought with a large enough effect; inconclusive means small, poorly fitted or top-dose-only effect, or another doubt; inactive means no such curve, though single readings can be large; an effect the other way counts as inactive or inconclusive. Potency means the concentration at half of the fitted maximal effect.

Results for CC1CCN(C(=O)c2[nH]cnc2C(=O)NCc2ccccc2)CC1 ?
ATXN2 expr inh: 11%; HepG2 tox-1: 3%; TGFb inhibitor: inconclusive; GLP1R inv ag: 9%; GLP-1R agonist: -5%; S2 tox: inactive; TGFb confirm: -7%; HepG2 tox-2: 4%; CCL64 TGFb inh: 1%; TGFb COP inh: -2%

How did COc1ccc(CNC(=O)c2c(C)oc3c2C(=O)c2ccccc2C3=O)cc1 do in these assays?
ATXN2 expr inh: inconclusive; HepG2 tox-1: 0.89µM*; TGFb inhibitor: 1µM*; GLP1R inv ag: -15%; GLP-1R agonist: -2%; S2 tox: inactive; TGFb confirm: 0.65µM*; HepG2 tox-2: 1µM*; CCL64 TGFb inh: 5.2µM*; TGFb COP inh: 2.1µM*

What do the screens show for `COc1ccc(CC2S/C(=N/N=C/c3ccc(O)cc3)NC2=O)cc1` (stereo not drawn)?
ATXN2 expr inh: 4%; HepG2 tox-1: 20%; TGFb inhibitor: 35%; GLP1R inv ag: 29%; GLP-1R agonist: 9%; S2 tox: inactive

What do the screens show for `Cc1c(C(=O)N2CCN(C)CC2)sc2ncnc(NCC3(c4ccccc4)CCOCC3)c12`?
S2 tox: inactive

Results for COc1ccc(Nc2nnc(-c3ccc(C)cc3)c3ccccc23)cc1C(=O)N1CCCCC1 ?
ATXN2 expr inh: inconclusive; HepG2 tox-1: -21%; TGFb inhibitor: 16µM*; GLP1R inv ag: inconclusive; GLP-1R agonist: 18%; S2 tox: inconclusive; TGFb confirm: -88%; HepG2 tox-2: inconclusive; CCL64 TGFb inh: inconclusive; TGFb COP inh: 45%

How did COc1cccc(/C=N/Nc2ccc([N+](=O)[O-])cn2)c1O do in these assays?
ATXN2 expr inh: 8.9µM*; HepG2 tox-1: inactive; TGFb inhibitor: 0.79µM*; GLP1R inv ag: inconclusive; GLP-1R agonist: 0%; S2 tox: inconclusive; TGFb confirm: 1.6µM*; HepG2 tox-2: inconclusive; CCL64 TGFb inh: inconclusive; TGFb COP inh: 23%

What do the screens show for `CCCC[C@@H](CC)COC(=O)C[C@H](C(=O)OC[C@H](CC)CCCC)S(=O)(=O)O`?
GLP-1R agonist: -1%

Results for COc1cccc(C2CC(=O)N(c3ccc(F)cc3)C3=C2C(=O)OC3)c1OC (stereo not drawn) ?
ATXN2 expr inh: -9%; HepG2 tox-1: -10%; TGFb inhibitor: 6%; GLP1R inv ag: 2%; S2 tox: inactive

What do the screens show for `CCN(Cc1nc(-c2cccc(C)c2)no1)S(=O)(=O)c1ccc(C)cc1`?
ATXN2 expr inh: -5%; HepG2 tox-1: -14%; TGFb inhibitor: -29%; GLP1R inv ag: inconclusive; S2 tox: inactive

What do the screens show for `Cc1oc2cc(Br)c(O)c(Br)c2c1-c1ccccc1`?
ATXN2 expr inh: 168%; HepG2 tox-1: -66%; TGFb inhibitor: 10µM*; GLP1R inv ag: inconclusive; GLP-1R agonist: 12%; S2 tox: inactive; TGFb confirm: inconclusive; HepG2 tox-2: -17%; CCL64 TGFb inh: inconclusive; TGFb COP inh: 19%

What do the screens show for `COCc1c(C(=O)N2CCN(c3ccccc3O)CC2)cnn1-c1nccc(-c2cccs2)n1`?
S2 tox: inactive

What do the screens show for `OC(C1=CC(=Cc2ccncc2)c2ccccc21)c1ccncc1` (stereo not drawn)?
ATXN2 expr inh: 23%; HepG2 tox-1: -4%; TGFb inhibitor: -5%; GLP1R inv ag: 41%; GLP-1R agonist: 21%; S2 tox: inactive

Results for Cc1ccccc1CN1Cc2cccc3c2[C@H](C=CC3)CC1=O ?
HepG2 tox-1: -4%; TGFb inhibitor: inconclusive

What do the screens show for `Cc1nn(-c2ccccc2)c(Cl)c1/C=N/O`?
HepG2 tox-1: 1%; TGFb inhibitor: 6%; GLP1R inv ag: 53%; GLP-1R agonist: 19%; S2 tox: inconclusive

How did C[C@H](CO)N1C[C@H](C)[C@H](CN(C)S(=O)(=O)c2cccs2)Oc2ccc(NC(=O)Nc3ccc4c(c3)OCO4)cc2CC1=O do in these assays?
ATXN2 expr inh: -24%; HepG2 tox-1: 2%; TGFb inhibitor: inconclusive; GLP1R inv ag: inconclusive; GLP-1R agonist: 1%; S2 tox: inconclusive; TGFb confirm: inconclusive; HepG2 tox-2: -24%; CCL64 TGFb inh: -16%; TGFb COP inh: 9%

What do the screens show for `NC(=S)N/N=C\c1c(OCc2ccccc2Cl)ccc2ccccc12`?
ATXN2 expr inh: inconclusive; HepG2 tox-1: -5%; TGFb inhibitor: 6.3µM*; GLP1R inv ag: inconclusive; GLP-1R agonist: 14%; S2 tox: inactive; TGFb confirm: 5.8µM*; HepG2 tox-2: inconclusive; CCL64 TGFb inh: 8.2µM*; TGFb COP inh: 34%
